About 320 (0.1%) of roughly 320,000 compounds were called active. The list comes from a sample in which actives are over-represented; it also holds similar structures and randomly drawn compounds. Values without a mark were called inactive.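 The calls were made as follows: active = more than half of replicates show inhibition above 20%; inconclusive = some but at most half of replicates above 20% inhibition; inactive = no replicate shows inhibition above 20%.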 Non-standard residues stand in square brackets, D forms with d. Residues, ends and D or L forms follow the SMILES beside them. ξ: configuration not given here. ξM = CSCCC(N)C(=O)O
molecular target: Glycogen synthase kinase-3 alpha (Homo sapiens) (UniProt P49840); experiment: blockers of GSK3A enzyme activity – biochemical, luminescence, cell-free homogeneous, HTS, primary screen (AID 2650); settings: GSK-3 alpha kinase, ADP-Glo luminescence, 60 min; at 10 µM; stronger effect = higher value;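 also: GST-tagged GSK-3 alpha with peptide substrate and 25 µM ATP; 0% = DMSO neutral wells and 100% = GW8510 positive control wells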
Sequence (P49840 whole entry, looked up): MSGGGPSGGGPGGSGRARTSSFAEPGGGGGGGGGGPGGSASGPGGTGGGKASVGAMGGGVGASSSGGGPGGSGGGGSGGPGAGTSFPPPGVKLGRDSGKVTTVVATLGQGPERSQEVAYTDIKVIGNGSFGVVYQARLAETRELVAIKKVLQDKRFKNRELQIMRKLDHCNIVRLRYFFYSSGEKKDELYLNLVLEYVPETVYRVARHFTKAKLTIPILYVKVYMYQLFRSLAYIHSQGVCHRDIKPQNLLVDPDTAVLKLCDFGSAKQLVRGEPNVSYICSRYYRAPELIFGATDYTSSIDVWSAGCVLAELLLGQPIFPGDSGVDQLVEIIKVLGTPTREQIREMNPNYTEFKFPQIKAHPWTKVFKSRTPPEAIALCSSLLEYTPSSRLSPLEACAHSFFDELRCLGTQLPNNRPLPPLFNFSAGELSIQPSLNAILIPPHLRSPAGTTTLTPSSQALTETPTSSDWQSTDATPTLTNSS

| SMILES | inhibition |
| --- | --- |
| CS(=O)(=O)N(CC(=O)Nc1ccc(Cl)c(Cl)c1)C1CCCCC1 | -0.751% |
| O=[N+]([O-])c1ccc(NCCCN2CCOCC2)c(Cl)c1 | -0.912% |
| O=c1cc(C(F)(F)F)[nH]c(=O)n1C1CCCCC1 | -7.78% |
| CCCOc1ccc(Cc2c(O)nc(N)[nH]c2=O)cc1C | -0.849% |
| Brc1ccccc1CN1CCC(Cc2ccccc2)CC1 | -0.57% |
| CC(C(=O)N1CCOCC1)N1c2cccc3cccc(c23)S1(=O)=O (stereo unspecified) | 3.12% |
| O=C(CN1C(=O)NC2(CCCCCC2)C1=O)NCc1ccc(F)cc1 | -1.44% |
| COc1ccc(N(C)C(=O)CCS(=O)(=O)c2cccc3nsnc23)cc1 | -0.848% |
| CCC1Nc2ncnc(N3CCN(c4ccccc4)CC3)c2N(Cc2ccc(Cl)cc2)C1=O (stereo unspecified) | -3.36% |
| COc1ccc(Cn2c(C)c(C)c(C#N)c2NC(=O)Nc2ccc(F)cc2)cc1 | -1.46% |
| Cn1c(-c2ccc(F)cc2)cc2onc(-c3ccccc3Cl)c2c1=O | -1.73% |
| CS(=O)(=O)N(CC(=O)NC1CCCC1)Cc1ccc(F)cc1 | 10.3% |
| COc1ccc(NC(=O)c2cc([N+](=O)[O-])ccc2NC(=O)CNC2CCCCC2C)c(OC)c1 (stereo unspecified) | -2.82% |
| COC(=O)CNC(=O)C(CCSC)NC(C)=O (stereo unspecified) (Ac-[ξM]-Gly-OMe) | -4.49% |
| CCCCN(CC)CCNC(=O)c1[nH]c(C)c(C(C)=O)c1C | 1.47% |
| N#CCc1c(C#N)c(N)nc(N2CCCC2)c1C#N | 5.31% |
| COc1cccc(CNC(=O)C2CCCN(c3ncnc4c3nc3n4CCCCC3)C2)c1 (stereo unspecified) | 0.554% |
| CCn1cc(S(=O)(=O)c2cccc(C)c2)c(=O)c2cc(F)c(N3CCN(C)CC3)cc21 | -1.82% |
| CCCC1NC(=S)NC(C)=C1C(C)=O (stereo unspecified) | -1.05% |
| CCN(CC)N=Nc1cccc(NC(C)=O)c1 | 2.05% |
| COc1ccccc1NC(=O)CCSc1nnc(-c2ccc(O)cc2)o1 | 61% (active) |

| SMILES | inhibition |
| --- | --- |
| COc1ccc2nc3n(c(=O)c2c1)-c1ccc(Cl)cc1C(=O)NC3Cc1ccccc1 (stereo unspecified) | -2.35% |
| CCn1c(SC)nc(O)c(C(c2ccc(OC)c(O)c2)c2c(O)nc(SC)n(CC)c2=O)c1=O | -6.95% |
| CC1CCCCC1NC(=O)CCS(=O)(=O)c1cccc2nonc12 (stereo unspecified) | -1.36% |
| O=C(CSc1nc2nccnc2c(=O)n1Cc1cccs1)Nc1ccccc1F | 1.43% |
| N#Cc1c(N2CCCCC2)nc(N)c2c(N)nc(SCC(=O)O)cc12 | 71.9% (active) |
| COc1ccccc1NC(=O)CSc1nnc(CNC(=O)c2ccccc2F)o1 | -1.79% |
| CCCc1cc(=O)[nH]c(SCC(=O)Nc2ccc(S(=O)(=O)N3CCCC3)cc2)n1 | -3.71% |
| COc1ccc(C(=O)NCc2ccccc2C)cc1S(=O)(=O)NC1CCCC1 | -2.96% |
| Cc1cc(C)c(C(=O)CSc2nc(C)cc(=O)[nH]2)c(C)c1 | -3.36% |
| CC(C)c1ccc(/C=C2\NC(=O)NC2=O)cc1 | 24.7% |
| Cc1ccc(S(=O)(=O)NCC2CCC(C(=O)N3CCOCC3)CC2)cc1 (stereo unspecified) | -1.46% |
| Oc1ccc(-c2nnc(Nc3ccccc3)c3ccccc23)cc1 | 0.551% |
| CC1=C(C(=O)OC2CCCCC2)C(c2ccccc2F)NC(=O)N1 (stereo unspecified) | -2.54% |
| CC(=O)N1CC(=O)N(CC(=O)Nc2ccc(Br)cc2)C1=S | 2.4% |
| COC(=O)c1sc(N)c(C(=O)OC)c1COC(=O)CNS(=O)(=O)c1ccc(C)cc1 | -5.73% |
| CN1C(=O)[C@H]2[C@@H](C3CC3)N3C(=O)CN(Cc4ccccc4)C(=O)[C@@]3(C)[C@H]2C1=O | -0.57% |
| O=C(CCNS(=O)(=O)c1ccc(Br)s1)NCc1ccccc1Cl | 0.12% |
| CCc1nc(SCC(=O)Nc2ccccc2OC)n[nH]1 | 0.384% |
| O=C(Nc1ccccn1)C1CCN(S(=O)(=O)c2ccccc2)CC1 | 3.28% |
| CCCCOC(=O)Nc1sc2nc(C)cc(C)c2c1-n1cccc1 | 3.59% |

— PubChem BioAssay AID2650 (Broad Institute, 2010)
